# KDM5B inh: inhibitors of human KDM5B histone demethylase; KDM5B demethylase, FDH-coupled NADH fluorescence (FDH is formaldehyde dehydrogenase); 220,000 compounds, 2.6% hits; Potency, µM (highest dose often 57.7 µM), usual class: inhibitors; Q9UGL1; active means well fitted inhibition curve with a large enough effect; inconclusive means small, poorly fitted or top-dose-only effect; inactive means no such curve, though single readings can be large or run the other way; further: potency means the concentration at half of the fitted maximal effect; 0% is about no effect; nearly all actives have a fitted effect of over 70% in size
#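 Here, H3K4me3 peptide (12.5 µM in substrate mix) is demethylated by KDM5BΔAP, 200 nM final, after 10 min compound exposure. Formaldehyde product is coupled through FDH (0.25 U/mL in mix) to NADH fluorescence; 30-min ΔRFU feeds dose-response curves.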
# IP6K1 inhibitor: blocks human inositol hexakisphosphate kinase 1; IP6K1 kinase, ADP-Glo luminescence, 2 h; stronger effect = lower value; 140,000 compounds, 0.81% hits; Q92551; activity change, % (series mostly up to about 58 µM); in the data active means activity change below about -25%; further: on the % scale 0 is the no-effect control and ±100 the full control effect
# Target sequence (Q92551 whole entry, looked up): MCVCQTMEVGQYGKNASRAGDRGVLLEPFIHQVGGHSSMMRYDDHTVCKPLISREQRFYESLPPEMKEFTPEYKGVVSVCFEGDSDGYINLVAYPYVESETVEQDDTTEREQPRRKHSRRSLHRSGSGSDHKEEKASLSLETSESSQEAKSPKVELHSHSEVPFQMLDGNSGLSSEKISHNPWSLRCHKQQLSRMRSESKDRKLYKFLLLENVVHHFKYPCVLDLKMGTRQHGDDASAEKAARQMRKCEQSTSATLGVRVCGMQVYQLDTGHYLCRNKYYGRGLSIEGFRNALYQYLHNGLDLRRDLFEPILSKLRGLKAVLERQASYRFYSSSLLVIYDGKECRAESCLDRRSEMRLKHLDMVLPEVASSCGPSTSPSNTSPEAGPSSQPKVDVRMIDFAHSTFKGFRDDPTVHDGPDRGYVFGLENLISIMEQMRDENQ
#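 ADP-Glo luminescence measures ADP made by human IP6K1 during a 2 h RT reaction with ATP/IP6 (mix at 1.3 mM/130 uM); top library doses 57.5 and 19.1 uM final.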
# An asterisk follows results filed as active; i = inactive; u = inconclusive; x = no result given. An excerpt weighted towards active compounds, which were near 2.7% of everything screened.
SMILES,KDM5B inh,IP6K1 inhibitor
O=C(Cn1ccn2nc(-c3ccccc3)c(CO)c2c1=O)NCc1ccccc1Cl,20µM*,7.5
Cc1nc(N2CCC(NC(=O)c3cccc4[nH]ccc34)CC2)cc(C(F)(F)F)n1,28.2µM*,-14.8
COc1cccc(-c2cc(C(=O)NC3CCCC3)c3cnn(C)c3n2)c1,x,-3.7
O=C(c1cccc(Cl)c1)N1CCN(c2ccc3nnc(-c4ccccc4)n3n2)CC1,x,2.5
CCOC(=O)C(CC)Sc1nc2c(cnn2-c2ccc(F)cc2)c(=O)[nH]1 (configuration not stated),i,x
COc1cccc(NC(=O)c2cnc3c(c2)N(C(=O)Cc2ccc(C(C)C)cc2)CCC3)c1,u,10.2
O=C1Cc2c(-c3ccccc3)n[nH]c2CN1CCc1ccncc1,i,19.3
COc1ccc(CC(=O)N2CCN(c3nccc(Nc4ccccc4F)n3)CC2)cc1,x,-5.4
Cc1cc(C)c2c(=O)cc(C(=O)Nc3ccc(S(N)(=O)=O)cc3)oc2c1,i,x
Cc1ccc(-c2nnc([C@H]3CCN(c4nccc(C(F)(F)F)n4)C3)o2)cc1,20µM*,12.2
COCCNC(=O)C[C@@H]1c2nc(NC(=O)c3ccnc(Cl)c3)sc2C[C@@H]2[C@](C)(CO)[C@H](O)CC[C@]21C,i,-11.9
O=C(Nc1ccc2ncnc(N3CCCC3)c2c1)c1cccc(Br)c1,31.6µM*,11.6
CCOC(=O)c1ccc2ncc(C(=O)OCC)c(Nc3cc(C)ccc3OC)c2c1,i,x
Cc1cc(S(=O)(=O)c2ccc([N+](=O)[O-])cn2)ccc1Br,i,x
COc1ccc(-c2cc(C(=O)NC3CC3)c3c(C)nn(-c4ccccc4)c3n2)cc1,79.4µM*,-7.1
COc1cccc(CN2CCc3nc(C(=O)NCC4CC4)oc3CC2)c1,39.8µM*,-6.2
O=C(NC1CCN(c2ccnc3ccnn23)CC1)c1ccc(Cl)cc1,x,-11.3
COc1cccc(-c2ccc3c(n2)CN(Cc2ccc(F)cc2)C(=O)CO3)c1,i,1.2
O=C(Cn1ccn2nc(-c3ccc(F)cc3)c(CO)c2c1=O)Nc1cc(F)ccc1Cl,i,5.3
COc1ccccc1-c1ccc(C(=O)N2CCC(NC(=O)c3ccccc3Cl)CC2)cc1,x,-12.6
COc1ccc2cc1Nc1ccc(cc1)C[C@H](NC(=O)Cc1cccc(Cl)c1)C(=O)N(C)[C@H](C(=O)NCCC(C)C)C2,u,14.3
Cc1cccc(CNC(=O)c2cc3c(N4CCSCC4)nc(C)cn3n2)c1,u,5.7
COCCNC(=O)c1cn2ccnc(-c3ccc(C)cc3)c2n1,i,19.7
COc1ccc(-c2cn(C)c(=O)n3cc(CN4CC[S+](=O)([O-])CC4)nc23)cn1,i,-9.3
CN(C)C(=O)N1Cc2ccccc2OC2(CCN(C(=O)Cc3csc(N)n3)CC2)C1,u,-12.0
SMILES,KDM5B inh,IP6K1 inhibitor
CCOc1ccc(S(=O)(=O)NCCC(=O)N(C)CC(=O)Nc2cccc(OC)c2)cc1,i,x
CCc1ccc(NC(=O)Cc2c(C)nc3nc(-c4cccs4)nn3c2C)cc1,i,x
CC(=O)NC[C@@H]1C=C(C)[C@H](Cc2nc3ccc(C)cc3[nH]2)C[C@H]1C(C)C,i,-2.7
COc1cccc(C(=O)N2CCN(C(=O)Cc3cc(OC)c(OC)c(OC)c3)CC2)c1,i,x
Cn1ncc2c(C(=O)N3CCCC3)cc(-c3ccc([S+](C)(=O)[O-])cc3)nc21,89.1µM*,-7.6
N#Cc1ccc(S(=O)(=O)N2CCC(C(=O)Nc3nc4c(s3)CCC4)CC2)cc1,i,x
Cc1ccc(-c2ccc3nnc(CNC(=O)C4(c5ccccc5)CC4)n3n2)cc1,28.2µM*,12.6
O=C(O)c1ccc(CN2C[C@@H](F)[C@@H](OCc3nc4ncccc4[nH]3)C2)cc1,i,-3.9
CN(C)c1ccc(-c2nc(C3CC(=O)N(c4ccc(F)cc4)C3)no2)cc1 (configuration not stated),31.6µM*,-2.6
O=C(NCc1cccc(F)c1)c1nc2c(o1)CCN(Cc1cc(F)ccc1F)CC2,31.6µM*,23.7
COc1ccc(NC(=O)C2(Cc3cccnc3)CCCCC(=O)N2)c(OC)c1 (configuration not stated),x,-8.1
Cc1ccc(C)c(C(=O)NC(C)C2CC3CCC2C3)c1 (configuration not stated),i,x
COc1ccc(CNC(=O)c2cc3c(N4CCCC4)nc(C)cn3n2)cc1,i,-7.0
Cc1ccc(C(=O)NC[C@H]2O[C@@H](CC(=O)N3CCN(c4ccccn4)CC3)[C@H](O)[C@@H]2O)cc1,i,22.5
O=C(NCc1ccccc1)N1Cc2[nH]cnc2C[C@H]1c1nc(-c2ccc3c(c2)OCO3)no1,i,17.3
CCCOCCCNC(=O)c1c(C)noc1-c1ccc2c(c1)OCO2,28.2µM*,9.9
COc1ccccc1-c1cn(C)c(=O)n2cc(CN3CCNC(=O)C3)nc12,u,1.6
Cc1noc(C)c1[S+](=O)([O-])N1CCCC2(COc3ccccc3C(=O)N2)C1 (configuration not stated),25.1µM*,14.9
O=S1(=O)C=C(N2CCC3(CC2)OCCO3)c2ccccc21,i,x
COc1cccc(-c2cc(C(=O)NCC3CCCCC3)c3cnn(C)c3n2)c1,x,7.9
Cn1ncc2c(C(=O)Nc3cccc(Cl)c3)cc(-c3ccc(Cl)cc3Cl)nc21,x,9.7
CC(C)(C)c1ccc(CNCCC(=O)O)cc1,i,x
N#Cc1ccc(OCCCOc2ccc(C#N)cc2)cc1,i,x
CCCCN(CC)C(=O)CSc1n[nH]c(=O)c2cc(-c3ccc(OC)c(OC)c3)nn12,i,x
O=C(NCCC1=CCCCC1)c1nnn2cc(-c3ccccc3)[nH]c(=O)c12,u,0.0
SMILES,KDM5B inh,IP6K1 inhibitor
Cc1nc2scc(CC(=O)N3CCOCC3)n2c(=O)c1-c1cc(C)n(-c2ccc(C(C)C)cc2)n1,25.1µM*,5.1
CN(c1cc(=O)c2ccnc(-c3ccc(O)c(F)c3)c2o1)C1CCOCC1,31.6µM*,23.8
CC1Cc2nc(SCC(=O)N3CCCCC3)n(-c3ccccc3)c(=O)c2S1 (configuration not stated),i,x
O=C(Nc1ccccc1Cc1ccccc1)c1cnc2ccccc2n1,i,x
CC(C)(C)c1ccnc(N[C@H]2CO[C@H]3[C@@H]2OC[C@@H]3NC(=O)c2cccs2)n1,i,5.1
Cc1noc(-c2cccn3c(CNC(=O)c4cccnc4)nnc23)n1,28.2µM*,-5.0
O=C(Nc1nccs1)c1ccc2c(c1)OCCN(c1ccccc1)C2,u,-6.3
Cc1cc(F)ccc1Nc1ncncc1-c1nc(-c2ccccc2)no1,7.94µM*,-12.6
c1coc(-c2ccnc3nc(C4CCC4)nn23)c1,28.2µM*,10.5
COCCCNC(=O)c1cn2cc(-c3ccc(OC)cc3)sc2n1,x,2.6
C=CCN1CCC2(CCC1=O)CN(c1ccc(C#N)cn1)CCN2C (configuration not stated),u,3.1
COc1cc(OC)cc(-c2onc(C)c2C(=O)NC(C)c2ccccc2)c1 (configuration not stated),u,1.3
CC(C)c1ccc(CC(=O)N2CCCc3ncc(C(=O)Nc4cccc(C(F)(F)F)c4)cc32)cc1,25.1µM*,7.1
COc1ccc(NC(=O)c2cc3n(n2)CC(c2ccc4c(c2)OCO4)OC3)c(OC)c1 (configuration not stated),35.5µM*,-4.1
COCCNC(=O)c1cnc2c(c1)N(Cc1ccccc1C(F)(F)F)CCC2,35.5µM*,0.2
Cn1cc(-c2cccc(C(F)(F)F)c2)c2nc(CNc3ccccc3)cn2c1=O,35.5µM*,3.4
